Experimental data reported in ChEMBL document CHEMBL3988442, “University of Dundee, Small-Polar-MMV Screening Library” (2021).
In all, about 48,000 compounds went through this assay and about 13,000 (27%) showed an effect of 50% or more. The list shows a part of the results.

The compounds below were run on Wolbachia pipientis (assay: Anti-Wolbachia Cell-Based Screen). Settings: 5 µM.
Format: functional
Parameters: scale not given: in the data most compounds retested in dose-response had high values
For `CC(c1nc(C2CC2)no1)N1CCN(CC(=O)N2CCOCC2)CC1` (stereo not drawn), the “Percent Effect” value was 99.5%.
For `O=C(Cc1ccsc1)N1C[C@@H]2COC[C@]2(COCc2cccnc2)C1.O=C(O)C(F)(F)F`, the “Percent Effect” value was -1.782%.
`CCCC(=O)NC(Cc1ccc(C)cc1)c1ccccn1` (stereo not drawn) was tested, and the “Percent Effect” value was -7.589%.
In the case of `CS(=O)(=O)N1CCN(c2ccnc(N3CCCC3)n2)CC1`, the “Percent Effect” value is reported as -2.838%.
In the case of `Cc1cc(C[C@@H]2COC[C@@H]2NC(=O)CN2CCCCCC2)on1`, the “Percent Effect” value is reported as 40.3%.
In the case of `Cc1ccc(NC2CCN(C(=O)Cc3ccc(C#N)cc3)CC2)nn1`, the “Percent Effect” value is reported as -2.358%.
In the case of `COc1ccc(CN2C[C@@H]3[C@H](CC(=O)N4CCCC4)[C@@H]3C2)cc1.O=C(O)C(F)(F)F`, the “Percent Effect” value is reported as -9.887%.
`CC(=O)N1CCC(c2nccnc2Nc2cnccn2)CC1` was tested, and the “Percent Effect” value was 118.2%.
`O=C(O)C(F)(F)F.O=C(c1ccco1)N1CC[C@H]2[C@H]1CC(=O)N2c1cccnc1` was tested, and the “Percent Effect” value was -20.41%.
For `CCN1CC2(CCCCN2C(=O)C2CCCCC2)CC1=O` (stereo not drawn), the “Percent Effect” value was -14.04%.
In the case of `O=S(=O)(Nc1ncccc1F)c1cc(Cl)cc2c1OCC2`, the “Percent Effect” value is reported as -5.525%.
With `CC(C)c1cc(C2CCCN2C(=O)CN2C(=O)CCNC2=O)no1` (stereo not drawn) the “Percent Effect” value was 96.7%.
`CCC(CNC(=O)c1ccccc1Br)N1CCc2ccccc2C1` (stereo not drawn) was tested, and the “Percent Effect” value was -9.585%.
In the case of `COCCN1CCCC(c2nccnc2Nc2nc(C)cs2)C1` (stereo not drawn), the “Percent Effect” value is reported as 86.28%.
For `Cc1noc(C)c1CN(C)C(=O)c1cnc(C2CC2)nc1O`, the “Percent Effect” value was -11.89%.
For `CCN(CCO)C(=O)Nc1ccc(OCCOC)nc1`, the “Percent Effect” value was 0.2723%.
`COc1cc2c(cc1OC)CN(C(C(=O)O)c1c(C)nn(C)c1C)CC2` (stereo not drawn) was tested, and the “Percent Effect” value was 14.43%.
For `NC(=O)CN1CCN(CC2CC2)c2ccccc21`, the “Percent Effect” value was -6.284%.
In the case of `COc1ccc(S(=O)(=O)NCCC(O)c2ccccc2)c(C)c1` (stereo not drawn), the “Percent Effect” value is reported as 8.858%.
In the case of `COc1ccc(CC(=O)N2CCCC2Cn2cc(C)cn2)cc1OC` (stereo not drawn), the “Percent Effect” value is reported as 112.4%.
`Cc1ccc(CNC(=O)C2CCN(C(=O)c3ccco3)CC2)n1C` was tested, and the “Percent Effect” value was 1.7%.
In the case of `CCn1c(CN2CCC(O)(C(=O)OC)CC2)nc2c(F)cccc21`, the “Percent Effect” value is reported as -8.235%.
In the case of `CC(C)(C)NCC(=O)N1CCCC(n2ccnc2)C1` (stereo not drawn), the “Percent Effect” value is reported as -1.533%.
In the case of `COCc1nc(CN2CCOC(CN(C)c3cccnn3)C2)cs1` (stereo not drawn), the “Percent Effect” value is reported as 6.806%.
In the case of `CCOCC(O)CN1CCN(C(=O)c2ccc(OC)cc2F)CC1` (stereo not drawn), the “Percent Effect” value is reported as 5.863%.
For `Cn1nc(CNC(=O)c2ccc3nsnc3c2)c2c1CCOC2`, the “Percent Effect” value was 120.7%.
`CN(CC1CC1)c1ccc2ccc(C(=O)NCCc3ccccc3)cn12` was tested, and the “Percent Effect” value was 99.05%.
For `CC(C)NC(=O)C1CCN(C(C)C(=O)N2CCc3sccc3C2)CC1` (stereo not drawn), the “Percent Effect” value was -8.464%.
In the case of `O=C(NCC(O)COc1ccccc1)C1(c2ccc(F)cc2)CC1` (stereo not drawn), the “Percent Effect” value is reported as -6.241%.
With `COCc1cn(C2CCN(C(=O)Cc3ccsc3)CC2)nn1` the “Percent Effect” value was -0.9661%.
In the case of `Cc1nn(C)c(C)c1CN1CCCC(c2ccc(C(=O)O)cc2)C1` (stereo not drawn), the “Percent Effect” value is reported as 16.04%.
For `COc1cccc(CCC(=O)N2CCC[C@@H](N)[C@@H]2c2ccccc2F)c1.Cl`, the “Percent Effect” value was 156.6%.
For `Cc1cccc(NC(=O)N2CCC3(CCC(C(=O)N(C)C)O3)CC2)c1` (stereo not drawn), the “Percent Effect” value was 100.6%.
`c1cnn(C2CN(Cc3noc(C4CC4)n3)C2)c1` was tested, and the “Percent Effect” value was 20.24%.
For `COc1cc(NC(=O)NC(C2CC2)C2CC2)ccc1N1CCOC1=O`, the “Percent Effect” value was -4.711%.
With `CN(Cc1ccco1)C1CCC12CCN(C(=O)c1ccco1)CC2.O=C(O)C(F)(F)F` (stereo not drawn) the “Percent Effect” value was -7.154%.
`COCCN1CCCC(c2nc3c([nH]2)CC(C)(C)CNC3=O)C1` (stereo not drawn) was tested, and the “Percent Effect” value was -7.15%.
In the case of `CS(=O)(=O)N1CCC2(CC1)CN(CC1CCOC1)c1ccccc12.O=C(O)C(F)(F)F` (stereo not drawn), the “Percent Effect” value is reported as 90.82%.
In the case of `CN(CCc1cnn(C)c1)C(=O)CN1C(=O)OC[C@@H]1c1ccccc1`, the “Percent Effect” value is reported as -15.8%.
With `CC1c2ncc(Cn3cncn3)n2CCN1C(=O)[C@H]1CCCO1` (stereo partly drawn) the “Percent Effect” value was 86.12%.
With `CCOCCS(=O)(=O)Cc1ccn(-c2cccc(F)c2)n1` the “Percent Effect” value was -15%.
With `Cc1ncsc1C(=O)N1CCC(c2ncncc2-c2ccnc(N)c2)C1` (stereo not drawn) the “Percent Effect” value was 113.1%.
With `CC(C)NC(=O)NC[C@H]1OC[C@@H](NCc2ccccc2F)[C@@H]1O` the “Percent Effect” value was -8.31%.
In the case of `O=C(O)CCCc1ccc2c(c1)CC(=O)N2`, the “Percent Effect” value is reported as -9.679%.
With `CC(C)CCn1cc(C(=O)NC2CCS(=O)(=O)C2)c2ccccc2c1=O` (stereo not drawn) the “Percent Effect” value was 143.5%.
In the case of `CN(C)CCOCC1CN(C(=O)c2ccsc2)Cc2ccnn2C1.O=C(O)C(F)(F)F.O=C(O)C(F)(F)F` (stereo not drawn), the “Percent Effect” value is reported as -7.951%.
In the case of `Cc1noc(C)c1CNC(=O)Nc1ccc(N2CCOC2=O)cc1`, the “Percent Effect” value is reported as 99.13%.
With `c1cncc(O[C@H]2COCCN(CC3CC3)C2)c1` the “Percent Effect” value was -6.13%.
For `CCC(C)N(Cc1c[nH]c(C)n1)Cc1ccccc1Cl` (stereo not drawn), the “Percent Effect” value was 9.271%.
For `CCc1ncc2c(n1)CN(C(C(N)=O)c1ccccc1)CC2` (stereo not drawn), the “Percent Effect” value was -0.2058%.
In the case of `COc1c(C2CCCN2C(=O)c2ccc(N(C)C)nn2)c(C)nn1C` (stereo not drawn), the “Percent Effect” value is reported as 97.2%.
With `CCN(C(=O)Cc1ccc(NCc2ncc[nH]2)cc1)c1ccccc1` the “Percent Effect” value was -2.92%.
In the case of `Cc1cnc(N2CCCn3c(nnc3CN(C)C(C)C)C2)nc1.O=C(O)C(F)(F)F`, the “Percent Effect” value is reported as 99.73%.
